# Only some compounds are listed: those with a hit (about 1% of all), similar ones and a draw of the others.
# L3MBTL1 inh-1: L3MBTL1 (human) inhibition; AlphaScreen L3MBTL1–H3K9me1 peptide binding; AID 485360; Potency, µM (series often up to 57.1 µM), without a hit: at the top dose activity, negative = inhibition, hits mostly inhibitors; Q9Y468; hit rate 0.66% among 230,000; further: on the % scale 0 is the no-effect control and ±100 the full control effect; nearly all actives have a fitted effect of over 60% in size
#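 L3MBTL1 (50 nM) pre-complexed 30 min with biotinylated H3(1-15)K9me1 peptide (75 nM), then compounds added for 30 min at room temperature; AlphaScreen streptavidin donor/nickel chelate acceptor beads (10 ug/mL final) read after 30 min dark incubation.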
# BLM inh: Bloom syndrome helicase (human) inhibition | recombinant BLM DNA unwinding, fluorescence dequenching | Potency, µM (highest dose often 56.1 µM), for inactives: at the highest dose activity change, negative = inhibition, usual class: inhibitors | hit rate 0.2% among 350,000;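 further: plate controls were vehicle for no effect and no enzyme for full effect; nearly all actives have a fitted effect of over 35% in size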
# APE1 inh-1: APE1 (human) endonuclease inhibition; P27695; recombinant APE1, TAMRA/BHQ-2 abasic DNA cleavage fluorescence; Potency, µM (top dose mostly 65.8 µM), inactives show top-dose activity change, negative = inhibition, usual class: inhibitors; AID 2517; hit rate 0.35% among 350,000;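 further: plate controls were vehicle for no effect and reference inhibitor for full effect; nearly all actives have a fitted effect of over 55% in size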
#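 Incision of a quenched TAMRA/BHQ-2 THF abasic-site duplex (50 nM) by 0.75 nM APE1, after 15 min compound preincubation, measured as fluorescence increase over three 60 s reads. Values normalized to buffer, DMSO and NSC13755 control wells.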
# RECQ1 inh-1: blocks DNA unwinding by human RECQ1; P46063; RECQ1 DNA unwinding, red fluorescence kinetic read; Potency, µM (titrated, usually from 57.3 µM), for inactives: at the top dose activity, negative = inhibition, hits mostly inhibitors; hit rate 0.54% among 240,000; AID 2549;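 further: plate controls were vehicle for no effect and no enzyme for full effect; nearly all actives have a fitted effect of over 30% in size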
# Target sequence (P46063 whole entry, looked up): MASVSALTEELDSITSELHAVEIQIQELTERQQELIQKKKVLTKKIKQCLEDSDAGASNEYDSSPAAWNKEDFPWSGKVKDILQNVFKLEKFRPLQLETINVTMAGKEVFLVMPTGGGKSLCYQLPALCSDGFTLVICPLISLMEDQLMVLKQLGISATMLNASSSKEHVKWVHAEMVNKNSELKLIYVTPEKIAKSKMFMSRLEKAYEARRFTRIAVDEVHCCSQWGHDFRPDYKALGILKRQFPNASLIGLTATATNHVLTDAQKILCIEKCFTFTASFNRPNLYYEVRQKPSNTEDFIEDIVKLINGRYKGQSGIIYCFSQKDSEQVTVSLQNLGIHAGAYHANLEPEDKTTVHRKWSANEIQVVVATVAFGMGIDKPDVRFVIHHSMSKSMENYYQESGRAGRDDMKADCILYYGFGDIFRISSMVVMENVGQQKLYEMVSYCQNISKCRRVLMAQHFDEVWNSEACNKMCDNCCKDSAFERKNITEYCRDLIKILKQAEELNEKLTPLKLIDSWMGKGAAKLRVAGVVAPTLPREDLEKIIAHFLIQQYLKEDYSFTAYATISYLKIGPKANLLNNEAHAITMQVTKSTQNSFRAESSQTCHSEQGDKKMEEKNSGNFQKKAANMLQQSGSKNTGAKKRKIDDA
#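 50 nM RECQ1T1 preincubated 15 min with compound in Tris pH 8.0 buffer with MgCl2, DTT, Tween-20 and 2.5 ug/ml poly(dI-dC); started with 200 nM TAMRA/BHQ-2 forked duplex and 2 mM ATP. Unwinding read as fluorescence (525/598 nm), two reads 2 h apart.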
# FEN1 inh-1: inhibitors of human flap endonuclease 1 | Recombinant FEN1 flap cleavage, fluorescence, 15 min | Potency, µM (series often up to 114 µM), inactives show at the highest dose activity change, negative = inhibition, usual class: inhibitors | hit rate 0.35% among 390,000; further: on the % scale 0 is the no-effect control and ±100 the full control effect; nearly all actives have a fitted effect of over 65% in size
#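 Quantitative HTS format: each compound was titrated, incubated with 10 nM nuclease for 15 min at room temperature, then challenged with flap substrate at 50 nM final. Signal change over 15 min gave concentration–effect curves.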
# WRN helicase inh: blocks human WRN helicase | WRN helicase unwinding, fluorescent forked duplex, kinetic | Potency, µM (series often up to 114 µM), without a hit: at the top dose activity change, negative = inhibition, actives largely listed as inhibitors | hit rate 0.46% among 360,000; further: on the % scale 0 is the no-effect control and ±100 the full control effect; nearly all actives have a fitted effect of over 55% in size
#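 Kinetic fluorescence helicase assay: unwinding of a quenched forked DNA duplex (100 nM final) with 2 mM ATP final raises red fluorescence (525/598 nm). Compounds sat 15 min at room temperature with 20 nM WRN beforehand.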
# APE1 dye cs: displaces fluorescent dye from DNA, flagging APE1 artifacts. shares compounds with APE1 inh-1. DNA fluorescent dye displacement counterscreen, fluorescence. Potency, µM (series often up to 28.5 µM), for the others: top-dose activity change, negative = inhibition, hits mostly inhibitors. hit rate 7% among 480;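 further: loss of thiazole orange fluorescence as the dye is displaced from duplex DNA; 0% = ThO with dsDNA and no compound and -100% = ThO without dsDNA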
# EndoIV counter: counter-screen for APE1 inhibitors: inhibitors of E. coli endonuclease IV. shares compounds with APE1 inh-1. Potency, µM (series often up to 27.1 µM), for inactives: at the top dose activity change, negative = inhibition, hits mostly inhibitors. E. coli Endo IV, fluorogenic AP-site DNA cleavage. hit rate 4% among 560;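 further: plate controls were uninhibited enzyme wells for no effect and no enzyme buffer wells for full effect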
# APE1 inh-2: confirmation of inhibitors of human APE1 endonuclease; Potency, µM (series often up to 57.1 µM), without a hit: at the highest dose activity change, negative = inhibition, hits mostly inhibitors; shares compounds with APE1 inh-1; hit rate 44% among 750; purified APE1, fluorogenic abasic-site DNA cleavage; further: on the % scale 0 is the no-effect control and ±100 the full control effect; nearly all actives have a fitted effect of over 30% in size
# APE1 FP inh: APE1 (human) DNA binding inhibition, fluorescence polarization | shares compounds with APE1 inh-1 | APE1 binding to TAMRA-labelled double-stranded DNA, fluorescence polarization displacement | hit rate 7% among 480 | Potency, µM (highest dose often 28.5 µM), for the others: top-dose activity, negative = inhibition, usual class: inhibitors; further: on the % scale 0 is the no-effect control and ±100 the full control effect
# RECQ1 inh conf: confirmation of human RECQ1 helicase inhibitors; Potency, µM (series often up to 229 µM), for inactives: at the highest dose activity change, negative = inhibition, hits mostly inhibitors; hit rate 28% among 610; shares compounds with RECQ1 inh-1; AID 2708; RECQ1 helicase DNA unwinding, fluorescence; further: on the % scale 0 is the no-effect control and ±100 the full control effect; nearly all actives have a fitted effect of over 45% in size
# ADP FP counter: counter-screen for RECQ1 inhibitors: ADP displacement. shares compounds with RECQ1 inh-1. AID 2711. Potency, µM (highest dose often 228 µM), inactives show at the highest dose activity change, negative = inhibition, hits mostly inhibitors. hit rate 27% among 530. ADP fluorescence polarization displacement counterscreen; further: on the % scale 0 is the no-effect control and ±100 the full control effect; nearly all actives have a fitted effect of over 45% in size
# RECQ1 inh-2: confirmation of human RECQ1 helicase inhibitors. shares compounds with RECQ1 inh-1. hit rate 15% among 1,100. recombinant RECQ1 DNA unwinding, red fluorescence. Potency, µM (top dose mostly 119 µM), without a hit: at the highest dose activity, negative = inhibition, most hits filed as inhibitors; further: on the % scale 0 is the no-effect control and ±100 the full control effect; nearly all actives have a fitted effect of over 50% in size
# L3MBTL1 inh-2: validation of human L3MBTL1 methyl-lysine binding inhibitors; shares compounds with L3MBTL1 inh-1; L3MBTL1 methyl-lysine binding inhibition, biochemical qHTS; Potency, µM, actives largely listed as inhibitors; hit rate 91% among 500; further: nearly all actives have a fitted effect of over 70% in size
# L3MBTL1 ctr: counter-screen for L3MBTL1 inhibitors: AlphaScreen signal interference; shares compounds with L3MBTL1 inh-1; AlphaScreen counterscreen, signal inhibition; 500 tested, under 10 active; Potency, µM (titrated, usually from 57.1 µM), for the others: at the top dose activity change, negative = inhibition, actives largely listed as inhibitors; further: 0% is about no effect
# FEN1 inh-2: confirmation of human FEN1 inhibitors. shares compounds with FEN1 inh-1. FEN1 flap cleavage, TAMRA/BHQ2 fluorogenic DNA substrate. Potency, µM, hits mostly inhibitors. hit rate 79% among 880. AID 720498; further: nearly all actives have a fitted effect of over 60% in size
# An asterisk follows results filed as active; i = inactive; ? = inconclusive; nt = no result shown; [ ] = another dose, or the depositor's remark. The call rests on the fitted dose curve; in most records, active means well fitted curve in the direction sought with a large enough effect; inconclusive means small, poorly fitted or top-dose-only effect, or another doubt; inactive means no such curve, though single readings can be large; an effect the other way counts as inactive or inconclusive. Potency means the concentration at half of the fitted maximal effect.
SMILES,L3MBTL1 inh-1,BLM inh,APE1 inh-1,RECQ1 inh-1,FEN1 inh-1,WRN helicase inh,APE1 dye cs,EndoIV counter,APE1 inh-2,APE1 FP inh,FEN1 inh-2,others
N#CC(C#N)=Cc1cccn1-c1ccc(C(=O)O)cc1,2µM*,-5%,13µM*,25µM*,-17%,56µM*,5%,8%,35µM*,-17%,nt,L3MBTL1 inh-2=3*;L3MBTL1 ctr=16%
Cc1ccc(N2C(=O)c3ccccc3C2C(=O)c2ccc(O)cc2O)cc1 (stereo not given),4.5µM*,3%,6.3µM*,14µM*,40µM*,?,1%,12%,?,-7%,34*,RECQ1 inh conf=3%[114 µM];ADP FP counter=-22%[91.9 µM];RECQ1 inh-2=-18%
C[C@H](CO)N1C[C@H](C)[C@@H](CN(C)C(=O)c2ccncc2)OCc2cnnn2CCCC1=O,nt,nt,nt,nt,nt,-1%,nt,nt,nt,nt,nt,
COc1ccc2nc(-c3ccc(N(C)C)cc3)sc2c1,nt,0%,-2%,i,nt,nt,nt,nt,nt,nt,nt,
COc1ccccc1-c1nn2c(-c3ccco3)nnc2s1,?,-8%,-9%,-17%,-30%,-16%,nt,nt,nt,nt,nt,
CCC1=NN2C(=N)/C(=C\c3ccc(OCc4cc(=O)n5nc(CC)sc5n4)c(OC)c3)C(=O)N=C2S1,?,14µM*,?,7.1µM*,50µM*,-32%[11.6 µM],nt,nt,32µM*,nt,38*,RECQ1 inh-2=?
Cc1ccc(S(=O)(=O)/N=C2/NC(=O)/C(=C/c3ccccc3)S2)cc1,-8%,-17%,0%,i,9%,-9%[11.6 µM],nt,nt,nt,nt,nt,

# Screening results: PubChem, National Center for Advancing Translational Sciences (NCATS)
